PubChem BioAssay AID686979 (National Center for Advancing Translational Sciences (NCATS), 2013)
The campaign covered roughly 420,000 compounds. About 50,000 (12%) were called active. Inconclusive results (about 26%) are left out. What follows is part of a selection rich in actives, with near analogues and random picks from the rest. Values without a mark were called inactive. Calls follow the shape of the dose curve; as a rule, active = well fitted inhibition curve with a large enough effect; inconclusive = small, poorly fitted or top-dose-only effect; inactive = flat fitted curve, though single readings scatter.

experiment: qHTS for Inhibitors of human tyrosyl-DNA phosphodiesterase 1 (TDP1): qHTS in cells in presence of CPT; conditions: chicken DT40 Tdp1-/-;hTDP1 cells + 20 nM CPT, ATP luminescence, 48 h; series mostly up to 46.2 µM; activity change, negative = growth inhibition: at the top concentration; also: nearly all actives have a fitted effect of over 55% in size
How it was run: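 Chicken DT40 Tdp1-/- cells stably complemented with human TDP1 were seeded at 400 cells/well in medium containing 20 nM camptothecin, exposed to pin-transferred compounds, and grown at 37 °C for at least 48 hr. Viability was read as ATP luminescence.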
% is scaled to controls: 0 for no effect and ±100 for the full control effect; potency is read from the fitted curve at half-maximal effect.

Work on `COc1ccc2c(c1)CCc1cnc(-n3ncc(C(=O)NCc4cccnc4)c3C3CC3)nc1-2` yielded an activity change, negative = growth inhibition of -5.66% [at 9.04 µM].

Point of comparison: `Cc1cccc(NC(=O)c2cccc(C(=O)Nc3cccc(C)c3C)n2)c1C`, “activity change, negative = growth inhibition” value -23.1%. Against it:
- Cc1nc2ccccn2c(=O)c1NC(=O)c1cccs1 — higher, 2.74%
- Cc1ccc(S(=O)(=O)NCC(=O)Nc2ccc3c(c2)OCCO3)cc1 — higher, 1.97%
- CCOc1ccc(N(CC(=O)NCc2ccc(OC)cc2)S(=O)(=O)c2c(C)noc2C)cc1 — higher, 1.59%
- Cn1c(Nc2cccc(Cl)c2)nc2ccccc21 — lower, -28.2%
- O=C(O)c1cccc(NC(=O)c2cc(-c3cccc(Cl)c3)nc3ccccc23)c1 — higher, 9.84%
- CC1(c2ccc3ccccc3c2)NC(=O)NC1=O (configuration not stated) — higher, -0.204%
- Cc1cccc(N2C(=O)c3ccc(C(=O)Nc4cccc(C(=O)O)c4)cc3C2=O)c1 — higher, -4.27%
- CCOc1ccccc1NC(=O)Cn1c(=O)n(Cc2ccccc2)c(=O)c2c(C)c(C(=O)N(C)C)sc21 — lower, -23.6%
- O=C(C1CC(=O)N(C2CCCCC2)C1)N1CCN(c2ccccc2)CC1 (configuration not stated) — higher, -10.9%
- O=C1C2CCCN2C(=O)N1CCCCN1CCN(c2cccc(C(F)(F)F)c2)CC1 (configuration not stated) — lower, -24.6%
- COC(=O)c1cc(=O)n(-c2c(Cl)cc(C(F)(F)F)cc2Cl)[nH]1 — higher, 6.68%
- CC(=O)Nc1ccccc1OC(C)C(=O)N1CCC(C)CC1 (configuration not stated) — higher, -10.5%
- O=C(NCC(O)c1ccc([N+](=O)[O-])cc1)C1CCCCC1 (configuration not stated) — higher, -1.64%
- O=C(COc1nsnc1N1CCOCC1)Nc1ccccc1Cl — higher, -3.03%
- NC(=O)C1CCN(C(=O)COc2cccc3cccnc23)CC1 — higher, -5.39%
- COC(=O)c1ccc(N2CCOCC2)c(NC(=O)c2ccc3c(c2)OCCO3)c1 — higher, -1.66%
- CCOc1cc(NC(=O)c2ccccc2C(=O)O)c(OCC)cc1NC(=O)c1ccccc1F — higher, -11.2%
- Cc1ccc(S(=O)(=O)N2CCN(Cc3cccc(C)c3O)CC2)cc1 — higher, 6.96%
- O=C(COc1cccc(Cl)c1)NCc1ccccc1 — higher, 5.77%
- COCCN(CCOC)S(=O)(=O)NC[C@H]1O[C@@H](n2cnc3c(N)ncnc32)[C@H](O)[C@@H]1O — higher, 3.16%

In the case of `Cc1noc(C)c1S(=O)(=O)N(CC(=O)Nc1ccc2c(c1)OCCO2)c1ccc(C(C)C)cc1`, the Potency is reported as 20.6 µM (active).
For `Cc1c(C(=O)Nc2cccc(Cl)c2)cn2c(nc3ccccc32)c1C#N`, the Potency was 16.4 µM (active).
With `O=C(C1CC(=O)N(C2CCCC2)C1)N1CCN(c2cccc(C(F)(F)F)c2)CC1` (configuration not stated) the Potency was 14.6 µM (active).
For `CCOc1cc(N2CCOCC2)c(OCC)cc1NC(=O)COc1cccc2cccnc12`, the Potency was 10.3 µM (active).
For `CCOc1cc(N2CCOCC2)c(OCC)cc1NC(=O)c1ccc(C)s1`, the Potency was 9.2 µM (active).
